Among the data in paper PMC7862700, “An all-to-all approach to the identification of sequence-specific readers for epigenetic DNA modifications on cytosine” are binding signal values, retold here.

Holding throughout (assay): DAPPL (digital affinity profiling via proximity ligation, sequencing); 10 mM Tris-HCl pH 7.5, 50 mM NaCl, 1 mM DTT, 4% glycerol, room temperature, 30 min; GST-TFs on glutathione beads, 16-mer random dsDNA library, 0.1% formaldehyde crosslink after washing; high values mean tight binding
One test concerns the target T1, FLI1 (Homo sapiens, UniProt Q01543 1-452).
T1 sequence: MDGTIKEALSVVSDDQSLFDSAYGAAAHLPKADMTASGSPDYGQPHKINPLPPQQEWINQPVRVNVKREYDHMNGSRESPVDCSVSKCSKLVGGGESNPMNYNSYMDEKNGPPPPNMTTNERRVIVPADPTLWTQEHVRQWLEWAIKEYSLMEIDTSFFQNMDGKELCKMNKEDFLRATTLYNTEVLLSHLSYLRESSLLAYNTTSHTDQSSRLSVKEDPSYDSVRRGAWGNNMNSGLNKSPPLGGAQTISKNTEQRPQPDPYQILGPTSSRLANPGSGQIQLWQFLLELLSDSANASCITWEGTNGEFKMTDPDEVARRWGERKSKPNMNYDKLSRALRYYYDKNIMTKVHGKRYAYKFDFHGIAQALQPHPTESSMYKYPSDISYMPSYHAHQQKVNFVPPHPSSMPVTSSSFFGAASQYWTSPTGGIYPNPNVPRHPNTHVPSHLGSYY
Conditions: protein: recombinant; tags: N-terminal GST; dsDNA, one strand shown. In short, it runs like this:
(§1)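 Binding signal is each hexamer's read frequency for a factor divided by its frequency in the tag-only sample. The factors were GST-fused human transcription factors from yeast, captured on glutathione beads, DNA-barcoded and pooled with that sample. Pools were incubated with 200 nmole of a random double-stranded 16-mer DNA library in Tris/NaCl/DTT/glycerol buffer at room temperature for 30 min, then washed, crosslinked with 0.1% formaldehyde, proximity-ligated with BsaI/T4 ligase (1 h, 37 °C), PCR-amplified and sequenced on an Illumina NextSeq500.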

For a further test, the target named is T2, ELK1 (Homo sapiens, UniProt P19419 1-428).
T2 sequence: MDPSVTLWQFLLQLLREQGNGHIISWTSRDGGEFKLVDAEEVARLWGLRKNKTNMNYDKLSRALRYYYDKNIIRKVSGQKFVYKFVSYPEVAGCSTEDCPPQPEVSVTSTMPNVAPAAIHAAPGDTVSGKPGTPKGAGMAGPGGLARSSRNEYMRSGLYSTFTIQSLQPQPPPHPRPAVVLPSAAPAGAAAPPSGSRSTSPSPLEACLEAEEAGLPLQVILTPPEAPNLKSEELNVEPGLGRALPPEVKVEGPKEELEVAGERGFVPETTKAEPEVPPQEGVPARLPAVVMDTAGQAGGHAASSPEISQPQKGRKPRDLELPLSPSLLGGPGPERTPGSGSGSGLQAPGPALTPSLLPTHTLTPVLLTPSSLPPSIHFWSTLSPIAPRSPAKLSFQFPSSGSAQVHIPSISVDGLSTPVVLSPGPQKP
The note with it: protein: recombinant; tags: N-terminal GST; dsDNA, one strand shown. In a few lines: as §1

The target of the next test is T3, GABPA (Homo sapiens, UniProt Q06546 1-454).
T3 sequence: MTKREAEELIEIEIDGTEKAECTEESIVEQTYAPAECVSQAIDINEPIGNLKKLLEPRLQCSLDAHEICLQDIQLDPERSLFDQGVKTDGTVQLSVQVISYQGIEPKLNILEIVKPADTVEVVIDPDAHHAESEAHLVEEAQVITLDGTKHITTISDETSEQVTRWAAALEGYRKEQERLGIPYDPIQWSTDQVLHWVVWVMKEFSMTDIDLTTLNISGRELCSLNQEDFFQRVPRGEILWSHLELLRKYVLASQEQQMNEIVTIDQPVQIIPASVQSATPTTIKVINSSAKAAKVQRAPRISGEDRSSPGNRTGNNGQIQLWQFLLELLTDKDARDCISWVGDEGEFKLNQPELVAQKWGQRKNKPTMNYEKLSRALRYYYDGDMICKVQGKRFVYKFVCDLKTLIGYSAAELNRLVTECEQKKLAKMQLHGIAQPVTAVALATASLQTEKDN
The note with it: protein: recombinant; tags: N-terminal GST; dsDNA, one strand shown. In a few lines:
as §1

Another test has as its target T4, ERG (Homo sapiens, UniProt P11308 1-479).
T4 sequence: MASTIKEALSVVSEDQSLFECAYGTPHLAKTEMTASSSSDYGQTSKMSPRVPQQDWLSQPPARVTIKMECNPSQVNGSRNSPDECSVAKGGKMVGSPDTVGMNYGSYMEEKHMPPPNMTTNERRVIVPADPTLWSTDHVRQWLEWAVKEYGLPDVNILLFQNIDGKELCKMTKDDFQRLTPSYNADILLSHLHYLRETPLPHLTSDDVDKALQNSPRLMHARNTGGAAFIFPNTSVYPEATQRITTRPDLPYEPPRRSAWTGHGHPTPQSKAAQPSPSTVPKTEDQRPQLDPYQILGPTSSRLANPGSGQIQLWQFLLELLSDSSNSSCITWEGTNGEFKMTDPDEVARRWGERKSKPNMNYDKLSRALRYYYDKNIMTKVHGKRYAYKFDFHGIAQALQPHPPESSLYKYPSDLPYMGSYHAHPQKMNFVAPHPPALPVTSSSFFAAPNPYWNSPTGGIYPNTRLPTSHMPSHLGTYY
Conditions: protein: recombinant; tags: N-terminal GST; dsDNA, one strand shown. In short, it runs like this: as §1

For another test, the target named is ELF1 (Homo sapiens, UniProt P32519 1-619). The note with it: protein: recombinant; tags: N-terminal GST; dsDNA, one strand shown. In short, it runs like this:
as §1

Another test addresses T5, EHF (Homo sapiens, UniProt Q9NZC4 1-300).
T5 sequence: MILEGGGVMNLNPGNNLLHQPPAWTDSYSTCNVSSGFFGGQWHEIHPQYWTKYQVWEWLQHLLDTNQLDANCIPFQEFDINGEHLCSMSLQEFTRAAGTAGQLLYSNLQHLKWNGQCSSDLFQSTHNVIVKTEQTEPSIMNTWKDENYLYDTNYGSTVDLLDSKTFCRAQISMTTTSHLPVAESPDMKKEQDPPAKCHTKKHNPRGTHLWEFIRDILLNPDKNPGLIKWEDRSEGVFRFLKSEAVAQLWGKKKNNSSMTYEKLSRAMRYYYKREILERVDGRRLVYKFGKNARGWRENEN
The note with it: protein: recombinant; tags: N-terminal GST; dsDNA, one strand shown. In short, it runs like this: as §1

Another test addresses SPI1 (Homo sapiens, UniProt P17947 1-270). Conditions: protein: recombinant; tags: N-terminal GST; dsDNA, one strand shown. In a few lines:
as §1

The next test has as its target SPIB (Homo sapiens, UniProt Q01892 1-262). The note with it: protein: recombinant; tags: N-terminal GST; dsDNA, one strand shown. In short, it runs like this:
as §1

The next test has as its target T6, ELK3 (Homo sapiens, UniProt P41970 1-407).
T6 sequence: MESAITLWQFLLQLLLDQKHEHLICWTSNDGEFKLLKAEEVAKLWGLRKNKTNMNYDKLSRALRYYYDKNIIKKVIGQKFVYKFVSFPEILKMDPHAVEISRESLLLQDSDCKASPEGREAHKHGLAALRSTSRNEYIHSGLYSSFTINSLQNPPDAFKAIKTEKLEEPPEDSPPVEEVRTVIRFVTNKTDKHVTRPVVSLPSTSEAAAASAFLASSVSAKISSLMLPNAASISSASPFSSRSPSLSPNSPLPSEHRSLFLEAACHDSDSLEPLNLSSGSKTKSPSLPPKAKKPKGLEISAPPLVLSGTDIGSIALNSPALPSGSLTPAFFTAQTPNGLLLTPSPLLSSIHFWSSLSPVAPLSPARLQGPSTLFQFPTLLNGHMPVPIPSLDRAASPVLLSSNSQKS
Conditions: protein: recombinant; tags: N-terminal GST; dsDNA, one strand shown. In short, it runs like this: as §1

A further test addresses T7, FEV (Homo sapiens, UniProt Q99581 1-238).
T7 sequence: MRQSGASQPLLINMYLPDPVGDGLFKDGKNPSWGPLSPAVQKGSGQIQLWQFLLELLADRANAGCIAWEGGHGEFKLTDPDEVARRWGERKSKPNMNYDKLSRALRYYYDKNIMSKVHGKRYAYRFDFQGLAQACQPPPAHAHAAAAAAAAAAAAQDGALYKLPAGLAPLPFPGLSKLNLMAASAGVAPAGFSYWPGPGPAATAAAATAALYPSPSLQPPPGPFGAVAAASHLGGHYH
Conditions: protein: recombinant; tags: N-terminal GST; dsDNA, one strand shown. In short, it runs like this: as §1

The next test addresses ETV5 (Homo sapiens, UniProt P41161 1-510). The note with it: protein: recombinant; tags: N-terminal GST; dsDNA, one strand shown. In a few lines:
as §1

The next test has as its target HSF1 (Homo sapiens, UniProt Q00613 1-529). The note with it: protein: recombinant; tags: N-terminal GST; chain copies: 3; dsDNA, one strand shown. In a few lines:
as §1

Another test concerns the target T8, SPIC (Homo sapiens, UniProt Q8N5J4 1-248).
T8 sequence: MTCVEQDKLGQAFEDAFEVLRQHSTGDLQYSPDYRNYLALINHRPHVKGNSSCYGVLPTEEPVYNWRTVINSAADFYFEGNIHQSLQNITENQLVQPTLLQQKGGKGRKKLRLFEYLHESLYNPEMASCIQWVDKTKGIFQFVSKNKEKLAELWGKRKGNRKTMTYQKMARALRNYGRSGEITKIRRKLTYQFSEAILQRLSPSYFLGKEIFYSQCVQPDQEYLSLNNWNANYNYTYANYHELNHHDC
Conditions: protein: recombinant; tags: N-terminal GST; dsDNA, one strand shown. In a few lines:
as §1

The next test addresses ELF4 (Homo sapiens, UniProt Q99607 1-663). Conditions: protein: recombinant; tags: N-terminal GST; dsDNA, one strand shown. In a few lines: as §1
For the next test, the target named is T9, ELK4 (Homo sapiens, UniProt P28324-2 1-405).
T9 sequence: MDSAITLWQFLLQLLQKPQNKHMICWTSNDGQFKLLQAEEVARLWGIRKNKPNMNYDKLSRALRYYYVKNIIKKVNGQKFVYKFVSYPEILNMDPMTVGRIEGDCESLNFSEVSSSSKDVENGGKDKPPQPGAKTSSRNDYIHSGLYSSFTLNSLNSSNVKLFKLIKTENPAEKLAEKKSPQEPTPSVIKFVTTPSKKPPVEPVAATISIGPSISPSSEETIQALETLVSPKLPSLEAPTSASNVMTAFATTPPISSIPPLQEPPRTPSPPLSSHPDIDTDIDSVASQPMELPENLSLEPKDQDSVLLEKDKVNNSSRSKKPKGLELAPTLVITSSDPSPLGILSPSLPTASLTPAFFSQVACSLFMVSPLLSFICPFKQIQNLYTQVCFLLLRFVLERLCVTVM
Conditions: protein: recombinant; tags: N-terminal GST; dsDNA, one strand shown. In a few lines: as §1

In a further test the target is T10, ETV2 (Homo sapiens, UniProt O00321 1-342).
T10 sequence: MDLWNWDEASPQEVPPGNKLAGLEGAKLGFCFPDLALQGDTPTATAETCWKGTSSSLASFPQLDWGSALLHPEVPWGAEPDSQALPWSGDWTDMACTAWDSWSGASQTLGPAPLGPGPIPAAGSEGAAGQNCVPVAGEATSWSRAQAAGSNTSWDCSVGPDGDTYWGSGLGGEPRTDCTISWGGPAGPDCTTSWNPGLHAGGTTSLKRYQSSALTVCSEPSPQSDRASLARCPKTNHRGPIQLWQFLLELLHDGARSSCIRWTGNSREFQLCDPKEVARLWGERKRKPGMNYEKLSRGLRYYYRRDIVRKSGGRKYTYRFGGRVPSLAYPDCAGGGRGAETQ
The note with it: protein: recombinant; tags: N-terminal GST; dsDNA, one strand shown. In a few lines: as §1

Another test has as its target T11, ELF3 (Homo sapiens, UniProt P78545 1-371).
T11 sequence: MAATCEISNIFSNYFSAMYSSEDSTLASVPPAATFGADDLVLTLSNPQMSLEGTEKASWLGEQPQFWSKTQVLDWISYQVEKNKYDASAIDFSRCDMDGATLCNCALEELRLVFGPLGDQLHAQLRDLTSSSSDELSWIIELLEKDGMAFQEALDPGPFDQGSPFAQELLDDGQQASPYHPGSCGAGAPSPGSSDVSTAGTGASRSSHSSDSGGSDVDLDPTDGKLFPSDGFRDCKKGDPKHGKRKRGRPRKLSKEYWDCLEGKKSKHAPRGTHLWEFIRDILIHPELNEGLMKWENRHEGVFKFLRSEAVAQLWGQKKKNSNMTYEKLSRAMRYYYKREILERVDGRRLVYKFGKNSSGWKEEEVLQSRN
The note with it: protein: recombinant; tags: N-terminal GST; dsDNA, one strand shown. In short, it runs like this:
as §1

The next test concerns the target CRX (Homo sapiens, UniProt O43186 1-299). Conditions: protein: recombinant; tags: N-terminal GST; dsDNA, one strand shown. In short, it runs like this: as §1
A further test has as its target ETV1 (Homo sapiens, UniProt P50549 1-477). Conditions: protein: recombinant; tags: N-terminal GST; dsDNA, one strand shown. In a few lines:
as §1

Chain of HSF1 (Q00613 whole entry): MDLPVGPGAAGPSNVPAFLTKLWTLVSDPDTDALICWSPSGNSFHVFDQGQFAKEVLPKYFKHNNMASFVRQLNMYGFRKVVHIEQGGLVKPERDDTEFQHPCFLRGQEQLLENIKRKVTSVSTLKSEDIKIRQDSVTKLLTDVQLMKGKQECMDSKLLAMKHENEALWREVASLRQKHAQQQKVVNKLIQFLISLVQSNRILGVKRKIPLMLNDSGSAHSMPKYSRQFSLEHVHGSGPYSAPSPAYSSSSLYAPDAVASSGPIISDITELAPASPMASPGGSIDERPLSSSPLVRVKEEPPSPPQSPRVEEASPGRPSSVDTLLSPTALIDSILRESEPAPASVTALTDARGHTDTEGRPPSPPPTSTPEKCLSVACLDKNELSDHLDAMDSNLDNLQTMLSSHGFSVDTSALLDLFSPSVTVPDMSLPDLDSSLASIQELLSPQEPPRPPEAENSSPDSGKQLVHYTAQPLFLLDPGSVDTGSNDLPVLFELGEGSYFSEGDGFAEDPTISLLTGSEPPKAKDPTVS
Chain of ELF1 (P32519 whole entry): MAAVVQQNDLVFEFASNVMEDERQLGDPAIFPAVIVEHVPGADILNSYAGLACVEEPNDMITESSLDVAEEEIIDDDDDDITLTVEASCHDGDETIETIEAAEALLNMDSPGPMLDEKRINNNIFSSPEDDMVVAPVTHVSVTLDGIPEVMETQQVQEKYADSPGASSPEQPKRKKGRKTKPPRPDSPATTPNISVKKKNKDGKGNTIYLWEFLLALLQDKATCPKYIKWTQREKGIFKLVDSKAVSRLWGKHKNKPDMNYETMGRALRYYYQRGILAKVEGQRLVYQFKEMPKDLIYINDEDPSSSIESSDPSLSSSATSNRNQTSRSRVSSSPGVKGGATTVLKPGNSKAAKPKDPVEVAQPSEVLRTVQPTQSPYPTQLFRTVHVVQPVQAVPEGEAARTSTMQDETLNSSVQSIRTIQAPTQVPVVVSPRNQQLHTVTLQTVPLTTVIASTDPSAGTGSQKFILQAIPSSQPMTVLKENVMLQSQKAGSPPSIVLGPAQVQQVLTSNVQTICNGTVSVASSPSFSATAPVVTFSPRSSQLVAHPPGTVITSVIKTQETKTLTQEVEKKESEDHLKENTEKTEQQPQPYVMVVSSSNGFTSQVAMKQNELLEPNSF
Chain of SPIB (Q01892 whole entry): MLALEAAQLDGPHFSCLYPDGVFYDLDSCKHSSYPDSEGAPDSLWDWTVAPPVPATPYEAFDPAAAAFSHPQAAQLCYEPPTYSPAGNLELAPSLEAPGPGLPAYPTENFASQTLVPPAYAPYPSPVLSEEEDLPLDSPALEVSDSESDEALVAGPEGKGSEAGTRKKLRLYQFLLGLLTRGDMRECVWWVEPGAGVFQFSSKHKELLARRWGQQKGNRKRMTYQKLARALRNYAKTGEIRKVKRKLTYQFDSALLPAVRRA
Chain of CRX (O43186 whole entry): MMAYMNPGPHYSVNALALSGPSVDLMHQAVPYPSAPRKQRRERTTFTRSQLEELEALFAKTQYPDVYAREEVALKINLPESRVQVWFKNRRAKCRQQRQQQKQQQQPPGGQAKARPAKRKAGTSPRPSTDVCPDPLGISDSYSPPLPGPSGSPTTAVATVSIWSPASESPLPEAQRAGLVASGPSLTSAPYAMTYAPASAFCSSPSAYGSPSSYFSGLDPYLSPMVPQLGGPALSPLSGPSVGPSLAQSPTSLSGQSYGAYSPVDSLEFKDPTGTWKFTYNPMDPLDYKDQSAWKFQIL
Chain of ETV5 (P41161 whole entry): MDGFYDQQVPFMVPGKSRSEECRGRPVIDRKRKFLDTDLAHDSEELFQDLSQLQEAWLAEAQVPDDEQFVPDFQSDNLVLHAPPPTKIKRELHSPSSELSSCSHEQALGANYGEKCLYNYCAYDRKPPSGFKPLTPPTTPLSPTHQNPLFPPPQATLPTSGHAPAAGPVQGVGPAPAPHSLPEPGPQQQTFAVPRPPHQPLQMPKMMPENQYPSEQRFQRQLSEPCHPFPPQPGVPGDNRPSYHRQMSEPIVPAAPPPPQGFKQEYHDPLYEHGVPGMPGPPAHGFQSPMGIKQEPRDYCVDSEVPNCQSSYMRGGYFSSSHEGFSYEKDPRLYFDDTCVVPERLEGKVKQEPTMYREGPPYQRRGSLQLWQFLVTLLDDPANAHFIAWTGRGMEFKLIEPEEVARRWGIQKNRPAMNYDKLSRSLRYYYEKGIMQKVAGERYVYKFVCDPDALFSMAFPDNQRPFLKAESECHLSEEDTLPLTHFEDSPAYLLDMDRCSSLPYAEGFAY
Chain of ETV1 (P50549 whole entry): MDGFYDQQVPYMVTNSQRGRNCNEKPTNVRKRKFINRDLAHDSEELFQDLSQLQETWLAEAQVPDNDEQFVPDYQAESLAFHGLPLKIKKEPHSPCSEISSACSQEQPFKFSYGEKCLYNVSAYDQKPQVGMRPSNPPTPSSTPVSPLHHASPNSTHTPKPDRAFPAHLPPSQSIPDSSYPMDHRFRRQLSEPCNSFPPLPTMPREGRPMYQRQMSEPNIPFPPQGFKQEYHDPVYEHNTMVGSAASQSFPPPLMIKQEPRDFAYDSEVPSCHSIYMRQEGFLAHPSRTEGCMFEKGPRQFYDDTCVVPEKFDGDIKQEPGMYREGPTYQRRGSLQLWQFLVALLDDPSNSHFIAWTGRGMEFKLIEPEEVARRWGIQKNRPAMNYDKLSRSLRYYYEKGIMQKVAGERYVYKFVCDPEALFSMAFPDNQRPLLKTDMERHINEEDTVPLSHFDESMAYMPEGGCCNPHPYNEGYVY
Chain of ELF4 (Q99607 whole entry): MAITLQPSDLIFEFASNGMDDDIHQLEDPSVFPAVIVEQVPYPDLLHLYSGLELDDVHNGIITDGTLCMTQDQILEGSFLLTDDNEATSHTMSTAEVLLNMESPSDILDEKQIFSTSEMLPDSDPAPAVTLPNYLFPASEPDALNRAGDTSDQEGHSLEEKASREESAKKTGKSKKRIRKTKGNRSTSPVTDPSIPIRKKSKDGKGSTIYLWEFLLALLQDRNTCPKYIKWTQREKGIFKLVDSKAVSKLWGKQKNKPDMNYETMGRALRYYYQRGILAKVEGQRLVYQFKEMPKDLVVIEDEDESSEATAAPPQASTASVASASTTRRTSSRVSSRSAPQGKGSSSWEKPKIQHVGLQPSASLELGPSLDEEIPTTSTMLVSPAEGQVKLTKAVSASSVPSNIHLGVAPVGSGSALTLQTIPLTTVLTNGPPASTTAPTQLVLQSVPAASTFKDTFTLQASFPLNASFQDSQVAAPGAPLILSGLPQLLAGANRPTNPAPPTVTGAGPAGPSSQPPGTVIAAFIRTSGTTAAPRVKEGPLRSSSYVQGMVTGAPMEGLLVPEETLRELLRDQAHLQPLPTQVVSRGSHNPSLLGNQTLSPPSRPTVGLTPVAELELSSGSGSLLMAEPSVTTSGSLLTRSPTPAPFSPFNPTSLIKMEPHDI

As to TGGAAT, the binding signal was 1.36 fold enrichment (6-mer frequency, TF over GST control) with FLI1; 1.21 fold enrichment (6-mer frequency, TF over GST control) with ELK1; 1.3 fold enrichment (6-mer frequency, TF over GST control) in the test with GABPA; 1.25 fold enrichment (6-mer frequency, TF over GST control) with ERG; 1.22 fold enrichment (6-mer frequency, TF over GST control) with ELF1; 1.19 fold enrichment (6-mer frequency, TF over GST control) with EHF. For the same sequence, the binding signal in the test with SPI1 is 1.25 fold enrichment (6-mer frequency, TF over GST control); in the test with SPIB, 1.21 fold enrichment (6-mer frequency, TF over GST control); with ELK3, 1.25 fold enrichment (6-mer frequency, TF over GST control); with FEV, 1.21 fold enrichment (6-mer frequency, TF over GST control); in the test with ETV5, 1.22 fold enrichment (6-mer frequency, TF over GST control); in the test with HSF1 it was 2.63 fold enrichment (6-mer frequency, TF over GST control). Moreover, the binding signal was 1.22 fold enrichment (6-mer frequency, TF over GST control) with SPIC; 1.14 fold enrichment (6-mer frequency, TF over GST control) in the test with ELF4; 1.21 fold enrichment (6-mer frequency, TF over GST control) with ELK4; 1.47 fold enrichment (6-mer frequency, TF over GST control) with ETV2; 1.21 fold enrichment (6-mer frequency, TF over GST control) in the test with ELF3; 1.77 fold enrichment (6-mer frequency, TF over GST control) in the test with CRX. Besides, the binding signal in the test with ETV1 is 1.24 fold enrichment (6-mer frequency, TF over GST control).
